From PMC7862700, “An all-to-all approach to the identification of sequence-specific readers for epigenetic DNA modifications on cytosine” come the findings set out here.

What all share (assay): DAPPL (digital affinity profiling via proximity ligation, sequencing); 10 mM Tris-HCl pH 7.5, 50 mM NaCl, 1 mM DTT, 4% glycerol, room temperature, 30 min; GST-TFs on glutathione beads, 16-mer random dsDNA library, 0.1% formaldehyde crosslink after washing; high values mean tight binding
One experiment deals with T1, FLI1 (Homo sapiens, UniProt Q01543 1-452).
T1 sequence: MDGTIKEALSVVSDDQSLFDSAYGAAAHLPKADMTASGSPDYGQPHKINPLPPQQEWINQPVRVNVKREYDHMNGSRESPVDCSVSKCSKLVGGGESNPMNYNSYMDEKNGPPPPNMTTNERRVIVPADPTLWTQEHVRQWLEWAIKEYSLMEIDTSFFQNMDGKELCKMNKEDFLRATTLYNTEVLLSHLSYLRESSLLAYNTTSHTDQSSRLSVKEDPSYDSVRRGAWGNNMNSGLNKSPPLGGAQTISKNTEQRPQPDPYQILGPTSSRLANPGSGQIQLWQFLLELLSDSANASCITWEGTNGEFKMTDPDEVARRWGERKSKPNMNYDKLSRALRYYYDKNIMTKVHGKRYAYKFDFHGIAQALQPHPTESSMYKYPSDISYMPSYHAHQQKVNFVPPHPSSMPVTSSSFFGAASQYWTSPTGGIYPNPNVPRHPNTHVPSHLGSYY
Conditions: protein: recombinant; tags: N-terminal GST; dsDNA, one strand shown. A digest of the protocol:
(§1)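 In yeast, human transcription factors were expressed with a GST fusion, then pulled down on glutathione beads and given DNA barcodes. Pooled with a tag-only sample, they were exposed to 200 nmole of a 16-mer random double-stranded DNA library (Tris/NaCl/DTT/glycerol buffer, room temperature, 30 min), washed, crosslinked with 0.1% formaldehyde, proximity-ligated using BsaI/T4 ligase for 1 h at 37 °C, PCR-amplified and read on an Illumina NextSeq500. Each hexamer's frequency of reads for a factor, divided by the matching frequency for the tag-only sample, gives the binding signal.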

The next experiment has as its target T2, ELK1 (Homo sapiens, UniProt P19419 1-428).
T2 sequence: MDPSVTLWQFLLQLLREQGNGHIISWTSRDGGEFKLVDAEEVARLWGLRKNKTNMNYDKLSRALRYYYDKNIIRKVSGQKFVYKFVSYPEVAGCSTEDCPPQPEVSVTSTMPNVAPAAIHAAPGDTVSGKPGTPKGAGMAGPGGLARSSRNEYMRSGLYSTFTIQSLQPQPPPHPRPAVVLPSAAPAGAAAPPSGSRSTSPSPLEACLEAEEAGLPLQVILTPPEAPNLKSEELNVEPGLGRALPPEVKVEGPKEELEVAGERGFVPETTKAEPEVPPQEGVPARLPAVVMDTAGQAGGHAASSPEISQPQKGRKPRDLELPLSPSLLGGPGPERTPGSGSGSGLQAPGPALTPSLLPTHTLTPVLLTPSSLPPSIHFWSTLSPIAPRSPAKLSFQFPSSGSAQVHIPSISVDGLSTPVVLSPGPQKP
The following applies: protein: recombinant; tags: N-terminal GST; dsDNA, one strand shown. Summed up: as §1

For the next experiment, the target named is T3, GABPA (Homo sapiens, UniProt Q06546 1-454).
T3 sequence: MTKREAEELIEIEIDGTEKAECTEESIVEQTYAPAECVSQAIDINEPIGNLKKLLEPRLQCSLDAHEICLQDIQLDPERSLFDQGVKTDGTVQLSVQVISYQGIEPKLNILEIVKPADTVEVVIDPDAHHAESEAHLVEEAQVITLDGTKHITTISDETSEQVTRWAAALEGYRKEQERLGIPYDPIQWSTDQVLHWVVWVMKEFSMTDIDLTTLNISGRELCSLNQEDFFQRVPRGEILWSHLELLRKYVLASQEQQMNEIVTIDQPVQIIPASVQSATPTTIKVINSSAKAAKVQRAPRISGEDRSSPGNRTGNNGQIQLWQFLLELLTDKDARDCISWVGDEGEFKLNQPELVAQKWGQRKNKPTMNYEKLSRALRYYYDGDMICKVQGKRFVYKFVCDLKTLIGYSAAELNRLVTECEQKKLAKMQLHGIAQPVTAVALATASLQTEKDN
The following applies: protein: recombinant; tags: N-terminal GST; dsDNA, one strand shown. A digest of the protocol: as §1

The next experiment concerns the target T4, ERG (Homo sapiens, UniProt P11308 1-479).
T4 sequence: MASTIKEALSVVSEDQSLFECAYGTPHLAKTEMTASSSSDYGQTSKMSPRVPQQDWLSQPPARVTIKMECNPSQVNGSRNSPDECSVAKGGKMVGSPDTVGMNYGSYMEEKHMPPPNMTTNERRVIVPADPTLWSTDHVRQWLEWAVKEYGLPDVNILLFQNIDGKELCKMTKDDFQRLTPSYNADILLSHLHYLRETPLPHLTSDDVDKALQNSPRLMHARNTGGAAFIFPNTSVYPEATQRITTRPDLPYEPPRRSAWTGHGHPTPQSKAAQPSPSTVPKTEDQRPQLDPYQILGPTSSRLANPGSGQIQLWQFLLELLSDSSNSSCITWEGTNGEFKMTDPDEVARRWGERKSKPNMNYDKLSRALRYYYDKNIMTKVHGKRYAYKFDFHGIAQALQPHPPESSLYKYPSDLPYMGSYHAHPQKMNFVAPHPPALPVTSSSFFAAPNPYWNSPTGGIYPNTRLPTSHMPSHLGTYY
Conditions: protein: recombinant; tags: N-terminal GST; dsDNA, one strand shown. Summed up:
as §1

The target in the next experiment is ELF1 (Homo sapiens, UniProt P32519 1-619). Conditions: protein: recombinant; tags: N-terminal GST; dsDNA, one strand shown. Summed up:
as §1

The target of a further experiment is T5, EHF (Homo sapiens, UniProt Q9NZC4 1-300).
T5 sequence: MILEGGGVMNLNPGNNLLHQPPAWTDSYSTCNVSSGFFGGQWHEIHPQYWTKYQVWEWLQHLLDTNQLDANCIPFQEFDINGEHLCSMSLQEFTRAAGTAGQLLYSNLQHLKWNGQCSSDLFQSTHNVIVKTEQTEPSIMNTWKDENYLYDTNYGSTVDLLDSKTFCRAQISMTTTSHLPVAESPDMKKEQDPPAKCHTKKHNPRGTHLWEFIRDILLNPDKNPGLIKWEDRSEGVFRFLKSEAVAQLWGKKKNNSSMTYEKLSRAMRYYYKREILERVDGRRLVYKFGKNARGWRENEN
The following applies: protein: recombinant; tags: N-terminal GST; dsDNA, one strand shown. Summed up: as §1

The next experiment has as its target SPI1 (Homo sapiens, UniProt P17947 1-270). The following applies: protein: recombinant; tags: N-terminal GST; dsDNA, one strand shown. Summed up: as §1
A further experiment deals with SPIB (Homo sapiens, UniProt Q01892 1-262). The following applies: protein: recombinant; tags: N-terminal GST; dsDNA, one strand shown. A digest of the protocol:
as §1

The target of a further experiment is T6, ELK3 (Homo sapiens, UniProt P41970 1-407).
T6 sequence: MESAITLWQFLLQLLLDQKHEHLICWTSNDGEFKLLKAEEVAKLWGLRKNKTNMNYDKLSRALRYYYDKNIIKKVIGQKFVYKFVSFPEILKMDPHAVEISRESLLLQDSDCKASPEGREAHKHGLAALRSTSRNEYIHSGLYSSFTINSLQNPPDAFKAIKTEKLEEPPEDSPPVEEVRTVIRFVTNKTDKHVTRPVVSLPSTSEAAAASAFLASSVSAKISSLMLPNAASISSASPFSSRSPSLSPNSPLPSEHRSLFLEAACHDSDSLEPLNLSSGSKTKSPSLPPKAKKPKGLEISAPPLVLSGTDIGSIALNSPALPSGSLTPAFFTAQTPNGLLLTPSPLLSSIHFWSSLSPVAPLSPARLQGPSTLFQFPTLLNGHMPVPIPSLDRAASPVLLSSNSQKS
Conditions: protein: recombinant; tags: N-terminal GST; dsDNA, one strand shown. A digest of the protocol: as §1

The target of the next experiment is ETV5 (Homo sapiens, UniProt P41161 1-510). Conditions: protein: recombinant; tags: N-terminal GST; dsDNA, one strand shown. A digest of the protocol: as §1
The target of the next experiment is HSF1 (Homo sapiens, UniProt Q00613 1-529). Conditions: protein: recombinant; tags: N-terminal GST; chain copies: 3; dsDNA, one strand shown. A digest of the protocol:
as §1

Another experiment concerns the target T7, SPIC (Homo sapiens, UniProt Q8N5J4 1-248).
T7 sequence: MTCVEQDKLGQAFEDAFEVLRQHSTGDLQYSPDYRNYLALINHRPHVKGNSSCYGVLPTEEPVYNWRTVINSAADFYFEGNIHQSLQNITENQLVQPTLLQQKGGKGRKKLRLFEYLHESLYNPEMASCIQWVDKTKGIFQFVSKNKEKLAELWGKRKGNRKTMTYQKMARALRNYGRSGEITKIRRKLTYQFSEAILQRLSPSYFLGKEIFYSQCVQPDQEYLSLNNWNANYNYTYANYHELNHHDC
Conditions: protein: recombinant; tags: N-terminal GST; dsDNA, one strand shown. Summed up:
as §1

The target of the next experiment is ELF4 (Homo sapiens, UniProt Q99607 1-663). The following applies: protein: recombinant; tags: N-terminal GST; dsDNA, one strand shown. Summed up: as §1
The target of the next experiment is T8, ELK4 (Homo sapiens, UniProt P28324-2 1-405).
T8 sequence: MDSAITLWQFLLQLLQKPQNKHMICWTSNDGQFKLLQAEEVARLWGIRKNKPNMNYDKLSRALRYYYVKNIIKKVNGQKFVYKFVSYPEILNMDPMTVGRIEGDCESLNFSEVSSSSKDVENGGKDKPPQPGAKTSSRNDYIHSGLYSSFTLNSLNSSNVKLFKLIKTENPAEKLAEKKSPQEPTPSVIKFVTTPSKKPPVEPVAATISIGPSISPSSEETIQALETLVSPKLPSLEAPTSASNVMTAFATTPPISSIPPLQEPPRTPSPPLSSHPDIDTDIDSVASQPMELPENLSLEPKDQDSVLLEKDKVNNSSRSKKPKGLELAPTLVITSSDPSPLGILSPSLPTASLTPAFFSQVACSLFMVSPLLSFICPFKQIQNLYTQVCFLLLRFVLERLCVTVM
The following applies: protein: recombinant; tags: N-terminal GST; dsDNA, one strand shown. Summed up: as §1

Another experiment deals with T9, ETV2 (Homo sapiens, UniProt O00321 1-342).
T9 sequence: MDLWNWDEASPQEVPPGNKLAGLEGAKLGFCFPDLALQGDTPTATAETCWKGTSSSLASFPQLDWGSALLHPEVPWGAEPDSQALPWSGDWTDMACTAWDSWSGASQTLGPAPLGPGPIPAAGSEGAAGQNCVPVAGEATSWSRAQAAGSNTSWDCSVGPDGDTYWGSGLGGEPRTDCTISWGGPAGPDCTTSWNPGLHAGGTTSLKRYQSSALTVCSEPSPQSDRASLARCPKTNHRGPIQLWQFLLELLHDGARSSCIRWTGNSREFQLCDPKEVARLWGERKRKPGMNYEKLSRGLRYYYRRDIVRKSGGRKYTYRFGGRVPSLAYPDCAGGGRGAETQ
Conditions: protein: recombinant; tags: N-terminal GST; dsDNA, one strand shown. Summed up:
as §1

The next experiment has as its target T10, ELF3 (Homo sapiens, UniProt P78545 1-371).
T10 sequence: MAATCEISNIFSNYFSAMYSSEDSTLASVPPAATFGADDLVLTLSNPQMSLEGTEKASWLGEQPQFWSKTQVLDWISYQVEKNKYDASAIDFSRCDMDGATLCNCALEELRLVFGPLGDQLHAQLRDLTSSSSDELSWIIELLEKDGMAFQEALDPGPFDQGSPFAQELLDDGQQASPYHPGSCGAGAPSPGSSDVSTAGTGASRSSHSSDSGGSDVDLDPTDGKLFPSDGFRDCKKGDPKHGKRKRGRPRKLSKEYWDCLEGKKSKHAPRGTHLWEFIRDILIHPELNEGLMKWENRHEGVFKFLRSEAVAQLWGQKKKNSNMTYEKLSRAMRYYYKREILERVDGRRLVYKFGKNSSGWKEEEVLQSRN
The following applies: protein: recombinant; tags: N-terminal GST; dsDNA, one strand shown. A digest of the protocol: as §1

For the next experiment, the target named is CRX (Homo sapiens, UniProt O43186 1-299). Conditions: protein: recombinant; tags: N-terminal GST; dsDNA, one strand shown. Summed up:
as §1

For a further experiment, the target named is ETV1 (Homo sapiens, UniProt P50549 1-477). The following applies: protein: recombinant; tags: N-terminal GST; dsDNA, one strand shown. A digest of the protocol:
as §1

CRX, sequence (O43186 whole entry): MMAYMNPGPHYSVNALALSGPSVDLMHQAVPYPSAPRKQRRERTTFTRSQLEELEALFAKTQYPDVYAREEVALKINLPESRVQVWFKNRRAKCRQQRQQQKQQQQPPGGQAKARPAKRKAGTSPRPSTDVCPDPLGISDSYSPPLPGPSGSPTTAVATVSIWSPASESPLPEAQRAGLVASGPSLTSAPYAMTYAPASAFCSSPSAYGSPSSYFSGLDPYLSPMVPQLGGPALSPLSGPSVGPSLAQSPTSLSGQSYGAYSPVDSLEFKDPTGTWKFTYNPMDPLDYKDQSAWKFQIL
ETV5, sequence (P41161 whole entry): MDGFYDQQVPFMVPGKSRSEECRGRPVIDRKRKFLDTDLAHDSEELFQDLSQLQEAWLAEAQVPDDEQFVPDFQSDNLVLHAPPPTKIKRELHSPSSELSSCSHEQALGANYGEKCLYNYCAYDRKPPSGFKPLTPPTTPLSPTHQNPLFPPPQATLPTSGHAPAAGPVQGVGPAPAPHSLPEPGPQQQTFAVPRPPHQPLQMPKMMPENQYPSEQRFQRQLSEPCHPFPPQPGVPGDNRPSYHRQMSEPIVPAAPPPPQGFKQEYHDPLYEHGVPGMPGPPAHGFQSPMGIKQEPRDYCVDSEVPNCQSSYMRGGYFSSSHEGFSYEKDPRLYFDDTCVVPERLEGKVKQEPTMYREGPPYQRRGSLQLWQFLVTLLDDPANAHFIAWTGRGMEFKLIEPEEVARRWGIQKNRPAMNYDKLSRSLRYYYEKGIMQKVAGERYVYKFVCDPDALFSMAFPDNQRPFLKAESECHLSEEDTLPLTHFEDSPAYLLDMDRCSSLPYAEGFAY
HSF1, sequence (Q00613 whole entry): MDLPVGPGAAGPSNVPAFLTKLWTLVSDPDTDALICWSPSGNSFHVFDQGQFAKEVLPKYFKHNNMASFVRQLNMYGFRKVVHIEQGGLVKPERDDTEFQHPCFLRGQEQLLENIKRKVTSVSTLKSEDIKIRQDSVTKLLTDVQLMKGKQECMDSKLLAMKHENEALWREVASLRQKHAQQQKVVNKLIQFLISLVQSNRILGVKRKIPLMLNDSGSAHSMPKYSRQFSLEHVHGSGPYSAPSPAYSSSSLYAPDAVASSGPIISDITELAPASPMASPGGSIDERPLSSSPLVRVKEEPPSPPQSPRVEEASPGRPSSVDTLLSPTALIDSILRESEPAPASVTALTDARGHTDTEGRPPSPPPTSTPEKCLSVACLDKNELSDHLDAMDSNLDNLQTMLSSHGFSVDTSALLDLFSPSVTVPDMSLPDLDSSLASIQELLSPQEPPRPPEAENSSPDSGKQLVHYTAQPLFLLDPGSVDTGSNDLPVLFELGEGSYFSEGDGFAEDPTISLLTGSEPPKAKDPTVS
SPIB, sequence (Q01892 whole entry): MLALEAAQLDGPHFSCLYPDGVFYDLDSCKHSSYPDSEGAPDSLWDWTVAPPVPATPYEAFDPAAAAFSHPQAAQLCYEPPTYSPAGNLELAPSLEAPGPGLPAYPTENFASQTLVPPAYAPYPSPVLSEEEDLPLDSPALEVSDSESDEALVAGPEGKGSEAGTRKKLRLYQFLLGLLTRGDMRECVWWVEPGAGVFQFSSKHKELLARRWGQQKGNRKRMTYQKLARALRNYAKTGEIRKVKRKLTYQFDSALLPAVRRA
ELF1, sequence (P32519 whole entry): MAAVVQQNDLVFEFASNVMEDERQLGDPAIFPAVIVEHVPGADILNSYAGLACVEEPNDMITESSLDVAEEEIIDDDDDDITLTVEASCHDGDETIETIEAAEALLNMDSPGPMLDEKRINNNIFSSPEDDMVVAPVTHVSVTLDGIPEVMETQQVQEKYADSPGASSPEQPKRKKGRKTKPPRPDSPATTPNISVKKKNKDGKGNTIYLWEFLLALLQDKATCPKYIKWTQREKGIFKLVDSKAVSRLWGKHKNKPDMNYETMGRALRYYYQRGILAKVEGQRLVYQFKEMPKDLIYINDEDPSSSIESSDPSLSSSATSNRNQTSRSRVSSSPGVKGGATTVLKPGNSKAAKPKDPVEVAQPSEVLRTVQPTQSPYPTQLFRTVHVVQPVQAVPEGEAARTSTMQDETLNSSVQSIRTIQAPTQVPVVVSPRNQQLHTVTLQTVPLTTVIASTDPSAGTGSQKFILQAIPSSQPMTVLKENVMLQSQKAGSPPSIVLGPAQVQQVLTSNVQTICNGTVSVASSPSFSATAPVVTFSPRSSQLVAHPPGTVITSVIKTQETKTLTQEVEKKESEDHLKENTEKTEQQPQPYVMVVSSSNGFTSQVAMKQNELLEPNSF
ETV1, sequence (P50549 whole entry): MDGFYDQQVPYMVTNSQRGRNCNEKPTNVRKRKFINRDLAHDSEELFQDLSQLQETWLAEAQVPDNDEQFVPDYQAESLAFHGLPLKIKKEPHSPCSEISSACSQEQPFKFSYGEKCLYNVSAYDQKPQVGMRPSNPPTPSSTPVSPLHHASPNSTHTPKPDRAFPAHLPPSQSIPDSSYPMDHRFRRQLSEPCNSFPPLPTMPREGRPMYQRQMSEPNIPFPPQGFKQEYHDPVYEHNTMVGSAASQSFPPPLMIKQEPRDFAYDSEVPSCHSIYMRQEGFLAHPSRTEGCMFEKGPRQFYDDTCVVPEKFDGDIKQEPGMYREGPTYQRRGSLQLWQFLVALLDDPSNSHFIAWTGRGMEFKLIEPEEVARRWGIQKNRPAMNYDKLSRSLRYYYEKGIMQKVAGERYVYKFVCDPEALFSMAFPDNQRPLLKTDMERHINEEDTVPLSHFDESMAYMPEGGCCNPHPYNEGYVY
ELF4, sequence (Q99607 whole entry): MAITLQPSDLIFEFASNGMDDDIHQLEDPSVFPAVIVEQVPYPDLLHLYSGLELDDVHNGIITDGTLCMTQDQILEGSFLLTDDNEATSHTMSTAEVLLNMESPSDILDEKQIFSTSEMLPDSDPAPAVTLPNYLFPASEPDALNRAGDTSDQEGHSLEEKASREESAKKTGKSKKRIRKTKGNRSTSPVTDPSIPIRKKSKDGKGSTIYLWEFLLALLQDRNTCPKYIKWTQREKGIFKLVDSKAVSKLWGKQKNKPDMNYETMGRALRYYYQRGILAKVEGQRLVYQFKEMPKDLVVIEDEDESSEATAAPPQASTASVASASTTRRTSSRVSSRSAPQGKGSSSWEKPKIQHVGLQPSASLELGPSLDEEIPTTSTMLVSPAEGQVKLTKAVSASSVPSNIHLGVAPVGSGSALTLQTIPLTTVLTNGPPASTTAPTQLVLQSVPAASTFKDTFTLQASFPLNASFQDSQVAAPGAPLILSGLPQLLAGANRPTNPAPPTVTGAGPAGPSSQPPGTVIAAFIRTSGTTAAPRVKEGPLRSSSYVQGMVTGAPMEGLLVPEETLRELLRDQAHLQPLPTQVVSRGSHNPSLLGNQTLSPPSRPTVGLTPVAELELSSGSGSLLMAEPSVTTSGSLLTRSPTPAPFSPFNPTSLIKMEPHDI

On to TAAGGT, for which the binding signal in the experiment with FLI1 is 1.12 fold enrichment (6-mer frequency, TF over GST control); in the experiment with ELK1, 1.08 fold enrichment (6-mer frequency, TF over GST control); with GABPA, 1.14 fold enrichment (6-mer frequency, TF over GST control); in the experiment with ERG it was 1.01 fold enrichment (6-mer frequency, TF over GST control); with ELF1 it was 1.04 fold enrichment (6-mer frequency, TF over GST control); with EHF, 1.17 fold enrichment (6-mer frequency, TF over GST control). The binding signal with SPI1 was 1.02 fold enrichment (6-mer frequency, TF over GST control); with SPIB it was 1.07 fold enrichment (6-mer frequency, TF over GST control); in the experiment with ELK3, 1.13 fold enrichment (6-mer frequency, TF over GST control); in the experiment with ETV5 it was 1.12 fold enrichment (6-mer frequency, TF over GST control); in the experiment with HSF1, 1.1 fold enrichment (6-mer frequency, TF over GST control); with SPIC it was 1.11 fold enrichment (6-mer frequency, TF over GST control). In addition, the binding signal in the experiment with ELF4 is 1.19 fold enrichment (6-mer frequency, TF over GST control); with ELK4, 1.06 fold enrichment (6-mer frequency, TF over GST control); with ETV2 it was 1.08 fold enrichment (6-mer frequency, TF over GST control); with ELF3, 1.08 fold enrichment (6-mer frequency, TF over GST control); in the experiment with CRX it was 1.38 fold enrichment (6-mer frequency, TF over GST control); in the experiment with ETV1, 1.1 fold enrichment (6-mer frequency, TF over GST control).
